Source: PubChem BioAssay (NCI)
The panel holds about 79,000 compounds, 15% with a hit somewhere; the sample as a whole holds those more often. Active and inactive are the calls of the source. Cut-off read from the data, not from the text of the source: active = growth inhibition above about 70%; inactive = the rest.

Assay: NCI Yeast Anticancer Drug Screen. Data for the wt2 strain (AID 169);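 note: 0% = growth of vehicle-treated yeast cultures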
Settings: S. cerevisiae wt2 strain growth inhibition; at 3.7 µM; active compounds read high
How it was run: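 Treated yeast vs. vehicle-treated yeast: growth inhibition determined.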

SMILES	growth inhibition
COc1ccc(/C=C2\CCc3ccccc3C2=O)cc1OC	-25% (inactive)
O=Cc1ccccc1B(O)O	1% (inactive)
CC(=O)CC[N+](C)(C)C	-1% (inactive)
O=C(O)[C@H]1[C@@H](C2CCCCC2)O[C@@H](C2CCCCC2)O[C@H]1C(F)(F)F	-3% (inactive)
CN(NC(=O)/C(=C/C=C/c1ccccc1)NC(=O)c1ccccc1)C1=C(Cl)C(=O)[N+](c2ccccc2)=CC1	0% (inactive)
CCCCOc1ccc(Nc2c3ccccc3nc3ccccc23)cc1	-10% (inactive)
N#C/C(=C1C=C/C(=N\O)C(Cl)=C\1)c1ccccc1	-11% (inactive)
COc1ccc(C(=O)OCCc2ccccc2)cc1	-9% (inactive)
Cc1c2ccncc2c(C)c2c1oc1ccccc12	17% (inactive)
CCCC#CCOC(=O)c1cc([N+](=O)[O-])cc([N+](=O)[O-])c1	95% (active)
Nc1nc(Nc2ccccc2)nc(Nc2ccccc2)n1	-8% (inactive)
COc1ccc(/C=C2\S/C(=N/Nc3nc(-c4ccccc4)cs3)NC2=O)cc1OC	79% (active)
CC(O)CN1C(=O)c2cccc3cc([N+](=O)[O-])cc(c23)C1=O (stereo not drawn)	-18% (inactive)
Cn1c(COc2ccc(/C=N/NC(=O)CCC(=O)N/N=C/c3ccc(OCc4c[n+]5ccccc5n4C)cc3)cc2)c[n+]2ccccc12	5% (inactive)
COC1=C(N=[N+]=[N-])C(=O)c2ncccc2C1=O	-12% (inactive)
CCN(CC)c1ccc(N=Nc2cc(S(=O)(=O)O)ccc2O)c(O)c1	-6% (inactive)
O=C1C(C(O)(C(F)(F)F)C(F)(F)F)CCC1C(O)(C(F)(F)F)C(F)(F)F (stereo not drawn)	4% (inactive)
CN(C)CCNC(=O)c1cccc2nc3c(ccc4ccccc43)nc12	6% (inactive)
O=S(=O)(CCC[C@H]1[C@@H](CCOCc2ccccc2)C2CCCN1O2)c1ccccc1 (stereo partly drawn)	-1% (inactive)
CCC(C)/C(C)=N/NC(N)=O (stereo not drawn)	2% (inactive)
Nc1c([N+](=O)[O-])cc2c3c(cccc13)CC2	10% (inactive)
CC1=Cc2ccc(C)cc2C(=O)C1=O	-6% (inactive)
C=Cc1c(C)c(O)cc2c1-c1ccc(O)c(C)c1CC2	-43% (inactive)
NCC(O)CSCc1ccc(Cl)cc1 (stereo not drawn)	-9% (inactive)
C[n+]1c(-c2ccc(NC(=O)c3ccc(C(=O)Nc4ccc(-c5cn6ccccc6[n+]5C)cc4)cc3)cc2)cn2ccccc21	2% (inactive)
CNC(=O)OCc1c(COC(=O)NC)c(C)n(-c2ccc(Cl)c(Cl)c2)c1C	-37% (inactive)
[O-]c1c2cc(-[n+]3c(-c4ccccc4)cc(-c4ccccc4)cc3-c3ccccc3)cc1COCCOCCOCCOCCOC2	-3% (inactive)
C[Si](C)(C)Cc1ccccc1C(=O)O	-3% (inactive)
